Source: PubChem BioAssay
Shown are actives, neighbours in structure and some others; about 7.5% of the full set was active somewhere.
NPC1 promoter act = activators of NPC1 promoter; Potency, µM (top dose mostly 9.22 µM), hits mostly activators; actives 2.4% (n = 320,000); Huh7 NPC1 promoter luciferase reporter, 24 h; AID 485313; further: nearly all actives have a fitted effect of over 60% in size
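Compounds in DMSO were transferred onto Huh7 NPC1-luciferase reporter cells pre-incubated 2 h; after 24 h at 37 °C, Amplite reagent was dispensed and luminescence recorded 10 min later.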
ELG1 genotox = induces genotoxicity in HEK293T cells with luciferase-tagged ELG1 | actives 1.3% (n = 330,000) | Potency, µM (titrated, usually from 46 µM), most hits filed as activators | AID 504466 | HEK293T ELG1-luciferase reporter, luminescence, 16 h; further: nearly all actives have a fitted effect of over 60% in size
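Screening used a luciferase reporter fused to human ELG1 in HEK293T cells. Luminescence was read on a CCD plate imager after 16 hr exposure and 30 min ONE-Glo incubation.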
FLuc modulator = inhibits or activates purified firefly luciferase, miR-21 counter-screen; actives 6.9% (n = 360,000); AID 588342; purified FLuc, Km substrates, luminescence inhibition; P08659; Potency, µM (highest dose often 57.5 µM), usual class: inhibitors; further: nearly all actives have a fitted effect of over 55% in size
Target sequence (P08659 whole entry, looked up): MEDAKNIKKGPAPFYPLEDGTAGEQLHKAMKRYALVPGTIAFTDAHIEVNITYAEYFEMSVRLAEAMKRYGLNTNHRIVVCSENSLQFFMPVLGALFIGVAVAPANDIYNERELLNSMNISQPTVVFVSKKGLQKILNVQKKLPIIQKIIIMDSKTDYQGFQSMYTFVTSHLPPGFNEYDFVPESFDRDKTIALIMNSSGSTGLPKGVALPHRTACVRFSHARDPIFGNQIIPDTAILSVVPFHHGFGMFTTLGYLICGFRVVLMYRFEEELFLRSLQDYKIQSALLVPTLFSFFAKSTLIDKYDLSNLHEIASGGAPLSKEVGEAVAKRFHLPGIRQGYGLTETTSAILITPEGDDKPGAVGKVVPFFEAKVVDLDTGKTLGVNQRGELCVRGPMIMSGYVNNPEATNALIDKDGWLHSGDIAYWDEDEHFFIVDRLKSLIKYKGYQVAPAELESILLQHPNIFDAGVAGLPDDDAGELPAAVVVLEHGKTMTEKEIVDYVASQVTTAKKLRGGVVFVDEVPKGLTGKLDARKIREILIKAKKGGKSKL
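Purified P. pyralis luciferase (10nM final) with 10uM D-luciferin and 10uM ATP (Km levels) in 50mM Tris acetate pH 7.5, 10mM Mg acetate, 0.01% Tween-20, 0.05% BSA; qHTS 6-point titration, ~60 µM downward; luminescence read.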
Rab9 promoter act = Rab9 promoter activation | actives 2.8% (n = 320,000) | Potency, µM (titrated, usually from 9.22 µM), hits mostly activators | Huh7 Rab9 promoter-luciferase reporter, luminescence, 24 h; further: nearly all actives have a fitted effect of over 60% in size
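Luminescence read-out: Huh7 cells stably expressing Rab9-luciferase, treated 24 h with compound at 37 °C, then lysed with luciferase reagent for 10 min at ambient before reading.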
SMN2 splice enh = SMN2 splice variant enhancement. HEK293 SMN2-luciferase splicing reporter, luminescence, 30-36 h. Potency, µM (doses to about 46.1 µM), actives largely listed as activators. actives 2.8% (n = 210,000); further: nearly all actives have a fitted effect of over 55% in size
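qHTS luciferase splicing reporter: luminescence rises when SMN2 exon 7 is included in transfected HEK293 cells. Compound exposure lasted 30-36 h at 37C, with 4.5 mM final sodium butyrate as control, followed by a ONE-Glo read.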
Numbers stand for hits; [ ] = another dose, or the depositor's remark. The call rests on the fitted dose curve; in most records, active means well fitted curve in the direction sought with a large enough effect; inconclusive means small, poorly fitted or top-dose-only effect, or another doubt; inactive means no such curve, though single readings can be large; an effect the other way counts as inactive or inconclusive.

Screening O=C(N=Nc1c(O)[nH]c2ccc([N+](=O)[O-])cc12)c1ccccc1Cl returned NPC1 promoter act inactive, ELG1 genotox inactive, FLuc modulator inactive and Rab9 promoter act inactive.
`Cc1ccc(Nc2nnc(SC(C)C(=O)Nc3c(C)n(C)n(-c4ccccc4)c3=O)s2)cc1` (stereo not given) gave NPC1 promoter act inactive, ELG1 genotox inactive, FLuc modulator 11µM, Rab9 promoter act inactive and SMN2 splice enh inactive.
CCCn1nc(NC(=O)c2ccccn2)c2cc3cc(C)ccc3nc21 was read as NPC1 promoter act inactive, ELG1 genotox inactive, FLuc modulator 10.7µM, Rab9 promoter act inactive and SMN2 splice enh inconclusive.
For O=C(Nc1cc(F)c(Br)cc1F)c1ccc(Cl)cc1 the results were NPC1 promoter act 2.2µM, ELG1 genotox inconclusive, FLuc modulator 2.7µM and Rab9 promoter act 1.8µM.
COC(=O)C1(C)C=CC2(CCCCC2)N1C(=O)c1ccccc1 (stereo not given) was read as SMN2 splice enh inactive.
`CC(C)c1ccc(NC(=O)CSc2nc3ccsc3c(=O)n2CCC(=O)O)cc1` gave NPC1 promoter act inactive, ELG1 genotox inactive, FLuc modulator inconclusive and Rab9 promoter act inactive.
CC(=O)c1[nH]c(C)c(C(=O)N2CCCC(Nc3cccc(F)c3)C2)c1C (stereo not given) was read as NPC1 promoter act inactive, ELG1 genotox inactive, FLuc modulator inactive and Rab9 promoter act inactive.
Screening O=C(CS(=O)(=O)Cc1ccccc1)Nc1nnc(C2CCCCC2)s1 returned NPC1 promoter act inactive, ELG1 genotox inactive, FLuc modulator inactive, Rab9 promoter act inactive and SMN2 splice enh inactive.
Screening Cc1c(NC(=O)c2cc(-n3cnnc3)ccc2Cl)cccc1-c1nc2ccccc2o1 returned NPC1 promoter act inactive, ELG1 genotox inactive, FLuc modulator 3.79µM, Rab9 promoter act inactive and SMN2 splice enh inactive.
`Cc1nn(C)c(C)c1/C=N/NC(=O)c1csc2ccccc12` gave NPC1 promoter act inactive, ELG1 genotox inactive, FLuc modulator 17µM, Rab9 promoter act inactive and SMN2 splice enh inactive.
O=C(c1ccccc1)n1nc(-c2ccc(Cl)cc2)nc1NCc1ccco1 was read as FLuc modulator inactive and SMN2 splice enh inconclusive.
Screening C(=C\c1ccccc1)/CSc1ccccn1 returned NPC1 promoter act inconclusive, ELG1 genotox inactive, FLuc modulator 12µM, Rab9 promoter act 3.5µM and SMN2 splice enh inactive.
Cc1ccc(NC(=O)c2ccc3c(c2)OCCO3)nc1 was read as NPC1 promoter act 0.631µM, ELG1 genotox inconclusive, FLuc modulator 1.35µM and Rab9 promoter act 0.355µM.
`Cc1ccc(-c2cc(-c3ccc(C)cc3O)[nH]n2)cc1` gave NPC1 promoter act 0.71µM, ELG1 genotox inconclusive, FLuc modulator 2.4µM and Rab9 promoter act 0.89µM.
For COc1ccc(C2C=C(C34CC5CC(CC(C5)C3)C4)NC(=S)N2)cc1 (stereo not given) the results were NPC1 promoter act inactive, ELG1 genotox inactive, FLuc modulator inactive, Rab9 promoter act inactive and SMN2 splice enh inactive.
COc1ccc(NC(=O)N2CCc3ccccc32)cc1 was read as NPC1 promoter act 0.631µM, ELG1 genotox inconclusive, FLuc modulator 1.69µM, Rab9 promoter act 0.398µM and SMN2 splice enh 3.16µM.
`O=C(Nc1ccc(OCC(=O)N2CCOCC2)cc1)Nc1cccc(Cl)c1` gave NPC1 promoter act inactive, ELG1 genotox inactive, FLuc modulator 12µM and Rab9 promoter act inactive.
Screening CC1CCCN(C(=O)CN(C)S(=O)(=O)c2ccc3c(c2)c(=O)n(C)c(=O)n3C)C1 (stereo not given) returned NPC1 promoter act inactive, ELG1 genotox inactive, FLuc modulator inactive and Rab9 promoter act inactive.
For CC(C)(C)c1ccc(OC(=O)Cn2c(C(F)(F)F)nc3ccccc32)cc1 the results were NPC1 promoter act inactive, ELG1 genotox inactive, FLuc modulator inactive, Rab9 promoter act inactive and SMN2 splice enh inactive.
`COC(=O)N1C2=C(c3ccccc3[C@@H]1CC(=O)Nc1ccc(Br)cc1)[C@@H]1C(=O)N(c3ccccc3)C(=O)[C@@H]1[C@H](C)C2` gave SMN2 splice enh inactive[9.22 µM].
`CC1CCC/C(=C\Nc2ccc(C(=O)O)c(O)c2)C1=O` (stereo not given) gave NPC1 promoter act 3.55µM, ELG1 genotox inconclusive, FLuc modulator 10.7µM and Rab9 promoter act 3.55µM.
Screening COc1ccc2c(c1)c1c(c(=O)n(-c3ccc(OC)c(OC)c3)c(=O)n1Cc1ccc(F)cc1)n2C returned FLuc modulator inactive.
CC(=Nc1ccc(Br)cc1)c1sc2ccccc2c1O was read as NPC1 promoter act 3.2µM, ELG1 genotox 3.7µM, FLuc modulator 1.3µM and Rab9 promoter act 3.2µM.
For CCOC(=O)c1ccc(NC(=O)Cc2coc3cc(C)cc(C)c23)cc1 the results were FLuc modulator inactive and SMN2 splice enh inactive.
For CCC(C)[C@H]1COCCS(=O)(=O)N1Cc1ccc(Cl)cc1Cl (stereo not given in full) the results were NPC1 promoter act inactive, ELG1 genotox inactive, FLuc modulator inactive and Rab9 promoter act inactive.
`COc1cc(C(=O)Nc2ccccn2)cc(OC)c1OC` gave NPC1 promoter act inactive, ELG1 genotox inactive, FLuc modulator inactive, Rab9 promoter act inactive and SMN2 splice enh inactive.
`CC(C)c1ccc(NC(=O)Nc2cnccn2)cc1` gave NPC1 promoter act inconclusive, ELG1 genotox inconclusive, FLuc modulator 6.75µM and Rab9 promoter act inconclusive.
`Cc1cc(C)n2nc(C(=O)OCCOc3ccc(F)cc3)nc2n1` gave NPC1 promoter act inactive, ELG1 genotox inactive, FLuc modulator inactive, Rab9 promoter act inactive and SMN2 splice enh inactive.
Screening C=CCOc1ccccc1CN(C(=O)CCl)c1ccc2c(c1)OCO2 returned NPC1 promoter act inactive, ELG1 genotox inactive, FLuc modulator inactive and Rab9 promoter act inactive.
`Cc1cccc(C(=O)NC(=S)Nc2cccc3nc(C)ccc23)c1` gave NPC1 promoter act inactive, ELG1 genotox inactive, FLuc modulator inactive and Rab9 promoter act inactive.
Screening CCC(C)c1ccc(NC(=O)C/C(C)=N/NC(=O)c2cnccn2)cc1 (stereo not given) returned NPC1 promoter act inactive, ELG1 genotox inactive, FLuc modulator inconclusive, Rab9 promoter act inactive and SMN2 splice enh inactive.
`COc1ccc(-c2cccc(NS(=O)(=O)c3ccc(NC(C)=O)cc3)c2)nn1` gave FLuc modulator inactive.
Screening O=C(c1ccccc1)c1ccc2n1CC[C@H]2C(=O)O returned SMN2 splice enh inactive.
`Cc1cccc(CNc2ncnc3ccc(-c4cccc(Cl)c4)cc23)c1` gave NPC1 promoter act inactive, FLuc modulator inactive and Rab9 promoter act inactive.
`COC(=O)c1ccc(NC(=O)Nc2cccc(F)c2)cc1` gave NPC1 promoter act inconclusive, ELG1 genotox inactive, FLuc modulator 4.8µM and Rab9 promoter act 1.8µM.
